Screening results deposited in PubChem BioAssay by National Center for Advancing Translational Sciences (NCATS).
KDM5B inh – KDM5B demethylase inhibition | Q9UGL1 | KDM5B demethylase, FDH-coupled NADH fluorescence (FDH is formaldehyde dehydrogenase) | Potency, µM (doses to about 57.7 µM), most hits filed as inhibitors | hit rate 2.6% among 220,000 | AID 1347165; active = well fitted inhibition curve with a large enough effect; also: 0% is about no effect; nearly all actives have a fitted effect of over 70% in size
Target sequence (Q9UGL1 whole entry, looked up): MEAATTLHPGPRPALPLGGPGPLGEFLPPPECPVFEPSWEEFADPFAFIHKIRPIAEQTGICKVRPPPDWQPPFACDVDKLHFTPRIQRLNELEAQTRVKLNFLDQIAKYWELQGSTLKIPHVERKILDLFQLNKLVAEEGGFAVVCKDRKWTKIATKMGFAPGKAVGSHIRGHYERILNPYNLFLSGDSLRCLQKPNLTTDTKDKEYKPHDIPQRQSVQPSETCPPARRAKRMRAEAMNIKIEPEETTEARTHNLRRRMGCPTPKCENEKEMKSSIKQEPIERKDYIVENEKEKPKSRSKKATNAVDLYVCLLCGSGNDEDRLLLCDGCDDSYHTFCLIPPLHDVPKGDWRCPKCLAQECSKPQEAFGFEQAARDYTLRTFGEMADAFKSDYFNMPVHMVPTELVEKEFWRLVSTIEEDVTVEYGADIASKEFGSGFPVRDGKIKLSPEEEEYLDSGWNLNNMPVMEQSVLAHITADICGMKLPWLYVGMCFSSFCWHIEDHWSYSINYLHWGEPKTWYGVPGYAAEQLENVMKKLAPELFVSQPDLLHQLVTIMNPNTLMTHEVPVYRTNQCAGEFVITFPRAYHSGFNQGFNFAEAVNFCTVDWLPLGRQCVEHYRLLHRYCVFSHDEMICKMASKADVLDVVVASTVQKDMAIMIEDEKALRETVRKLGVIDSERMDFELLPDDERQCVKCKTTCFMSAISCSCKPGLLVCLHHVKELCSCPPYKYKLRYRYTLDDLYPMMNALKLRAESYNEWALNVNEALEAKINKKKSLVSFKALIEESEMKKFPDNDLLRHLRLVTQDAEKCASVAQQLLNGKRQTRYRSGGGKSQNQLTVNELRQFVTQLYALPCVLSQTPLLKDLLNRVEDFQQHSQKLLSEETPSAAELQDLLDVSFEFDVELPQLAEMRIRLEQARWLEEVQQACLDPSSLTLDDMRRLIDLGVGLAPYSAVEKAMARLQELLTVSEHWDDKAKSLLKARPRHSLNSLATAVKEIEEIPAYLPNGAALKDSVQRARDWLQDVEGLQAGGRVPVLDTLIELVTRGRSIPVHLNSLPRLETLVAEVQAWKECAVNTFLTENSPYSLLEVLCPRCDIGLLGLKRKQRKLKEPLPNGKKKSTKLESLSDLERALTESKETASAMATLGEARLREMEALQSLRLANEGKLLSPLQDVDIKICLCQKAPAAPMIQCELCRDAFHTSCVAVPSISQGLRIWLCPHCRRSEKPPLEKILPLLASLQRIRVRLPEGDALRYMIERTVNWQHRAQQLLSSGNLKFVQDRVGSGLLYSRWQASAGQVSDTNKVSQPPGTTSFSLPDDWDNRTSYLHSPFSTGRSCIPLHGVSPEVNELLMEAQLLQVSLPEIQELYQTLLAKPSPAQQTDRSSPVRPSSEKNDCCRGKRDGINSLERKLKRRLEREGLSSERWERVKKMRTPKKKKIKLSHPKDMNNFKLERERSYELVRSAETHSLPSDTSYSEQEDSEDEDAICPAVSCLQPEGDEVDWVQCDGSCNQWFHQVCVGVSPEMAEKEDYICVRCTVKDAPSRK
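Inhibition is measured as reduced NADH fluorescence generation from FDH coupling to formaldehyde release. Truncated KDM5BΔAP at 200 nM final acts on H3K4me3 peptide (12.5 µM in substrate mix) in pH 7.5 HEPES buffer with Tween-20, 30 min, room temperature.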
* = called active by the depositor; ! = a repeat was not active. Shown is part of a subset that was picked to be rich in hits. Potency is read from the fitted curve at half-maximal effect.

Screening C[N+](C)(N)CC(=O)[O-] returned KDM5B inh inactive.
Screening O=C(CN1CCN(c2ccccc2)CC1)Nc1nc(-c2ccc(Cl)cc2)cs1 returned KDM5B inh inactive.
`Cc1cc2cc(NS(=O)(=O)c3cc(F)cc(F)c3)ccc2[nH]1` gave KDM5B inh inactive.
For Cc1ccc(S(=O)(=O)N(Cc2ccccc2)c2nc3nc(C)cc(C)n3n2)cc1 the results were KDM5B inh inactive.
`C=CCNC(=O)N[C@H]1CO[C@H]2[C@@H]1OC[C@@H]2Nc1nccc(-c2ccc(OC)cc2)n1` gave KDM5B inh 35µM*.
Cc1nccn1CCNC(=O)c1ccc(CC2CCN(S(C)(=O)=O)CC2)cc1 was read as KDM5B inh inactive.
`COc1cc(/C=C/c2nc3ccccc3c(=O)n2-c2ccc(C(=O)O)cc2)ccc1O` gave KDM5B inh inactive.
For O=C(Nc1cccc2ccccc12)O[C@@H]1CO[C@H]2[C@@H]1OC[C@@H]2NC(=S)Nc1ccc(Cl)cc1 the results were KDM5B inh inactive.
CN1C(=O)COc2ccc(C(=O)N3CC(C)(C)[C@@](C)(O)C3)cc21 was read as KDM5B inh 32µM*.
For COc1ccccc1-c1cc(C(=O)N2CCOCC2)nn2cnnc12 the results were KDM5B inh inactive.
For CC(=O)c1cn(CC(=O)NCCCCCC(=O)O)c2ccccc12 the results were KDM5B inh inactive.
Screening CC(=O)Nc1cccc(OCCc2ccccc2)c1 returned KDM5B inh inactive.
`O=C(NCc1ccco1)[C@@H]1Cc2nc[nH]c2CN1Cc1cccs1` gave KDM5B inh inactive.
Cc1ccccc1-c1nccc2c(=O)cc(-c3cccnc3)oc12 was read as KDM5B inh 40µM*.
CC(C)CCNC(=O)Cn1ccn2nc(-c3ccc(F)cc3)c(CO)c2c1=O was read as KDM5B inh inactive.
Screening COc1ccc(Cl)cc1-c1ccc2c(c1)C(=O)N1CC[C@H](NC(=O)C3CCCC3)[C@H]1C(=O)N2 returned KDM5B inh inactive.
For CCc1ccc(NC(=O)CSc2cn(CC(=O)N3CCCC3)c3ccccc23)cc1 the results were KDM5B inh inactive.
Screening Oc1ccccc1CN1CCNc2cnc(Nc3ccccc3)cc2C1 returned KDM5B inh 22µM*.
Screening Cc1cc(Cl)c(Cl)cc1S(=O)(=O)Nc1ccccn1 returned KDM5B inh inactive.
Screening CC(C)(C)c1cnc(CN2CCCC2c2ccc[nH]2)o1 (stereo not given) returned KDM5B inh inactive.
`C=CCNC(=S)NCCCOC` gave KDM5B inh inactive.
For Cc1ccc(C)c(C(C)NC(=O)c2cc3ccccc3oc2=O)c1 (stereo not given) the results were KDM5B inh inactive.
CCn1c(C2CCCN(C(=O)c3ccco3)C2)nn(C)c1=O (stereo not given) was read as KDM5B inh inactive.
For Cc1cccc(NC(=O)CN(C)C(=O)Cc2ccc3ccccc3c2)c1C the results were KDM5B inh inactive.
`CNC(=O)c1cccc(-c2cnc3[nH]cc(CC(=O)Nc4ccccc4Cl)c3c2)c1` gave KDM5B inh inactive.
Cc1cc(C(=O)N2C[C@@H](COCC3CC3)[C@H](c3ccccn3)C2)n[nH]1 was read as KDM5B inh inactive.
Screening COc1ccccc1N1CCN(c2nccnc2SCC(=O)Nc2ccc(F)cc2F)CC1 returned KDM5B inh inactive.
`O=c1cc(C(F)(F)F)[nH]c(=S)[nH]1` gave KDM5B inh inactive.
O=C(Nc1cccc(Cl)c1)C1CCN(c2cnc3ccccc3n2)CC1 was read as KDM5B inh inactive.
For Cc1ccc(Cn2cc(-c3ccncc3)cc2C(=O)N(C)Cc2ccccc2)cc1 the results were KDM5B inh 22µM*.
Screening O=C(Nc1ccccc1)O[C@@H]1CO[C@H]2[C@@H]1OC[C@@H]2n1nnnc1SC1CCCC1 returned KDM5B inh inactive.
`COc1cccc(NC(=O)N2CC[C@@H](CC(=O)O)[C@@H](CC3=NCCc4cc(OC)c(OC)cc43)C2)c1` gave KDM5B inh inactive.
`CC(=O)N1CCC2(CC1)CN(C(=O)c1c[nH]c3ccccc13)Cc1ccccc1O2` gave KDM5B inh inactive.
COc1ccc(-c2c(C)nn3c(NC4CCCCC4)cc(C)nc23)cc1OC was read as KDM5B inh inactive.
`Cc1ccc(-c2cc3c(=O)n(CCNC(=O)c4cccc(N(C)C)c4)ccn3n2)cc1C` gave KDM5B inh 18µM*.
CC(C)CN1CCN(CCN(C)Cc2ccccc2)CC1 was read as KDM5B inh inactive.
`CC(C)CC(NC(=O)c1ccccc1Cl)C(=O)O` (stereo not given) gave KDM5B inh inactive.
For O=S(=O)(Cc1cccc(Cl)c1)NCCc1noc(-c2ccccc2)n1 the results were KDM5B inh inactive.
O=C(O)CC(C(=O)O)c1ccc(OCCCOc2ccc(C(CC(=O)O)C(=O)O)cc2)cc1 (stereo not given) was read as KDM5B inh inactive.
CCN(CC)CC1CCN(C(=O)c2ccc3cc[nH]c3c2)CC1 was read as KDM5B inh inactive.
Screening CCC(NC(=O)Cc1n[nH]c(=O)c2ccccc12)c1ccc(OC)cc1 (stereo not given) returned KDM5B inh inactive.
Screening O=C(CCN1CCN(c2ccccn2)CC1)Nc1ccc(F)c(F)c1 returned KDM5B inh inactive.
For CN[C@@H](CC(C)C)C(=O)N[C@H]1CCN2C(=O)c3cc(-c4ccc(OC)cc4OC)ccc3NC(=O)[C@@H]2C1 the results were KDM5B inh inactive.
`NCc1ccccc1-c1ccccn1` gave KDM5B inh inactive.
For O=S(Cc1ccccc1)Cc1cccc(Cl)c1 (stereo not given) the results were KDM5B inh inactive.
COc1ccc(-c2cnc3[nH]cc(CC(=O)N4CCN(c5ccccn5)CC4)c3c2)cc1 was read as KDM5B inh 28µM*.
O=C(O)CCC(NC(=O)c1ccccc1)C(=O)O (stereo not given) was read as KDM5B inh inactive.
For COc1cc(NC(=O)Cn2cc(S(=O)(=O)c3ccccc3)c(=O)c3ccc(C)nc32)cc(OC)c1 the results were KDM5B inh inactive.
Cn1nc(C(=O)N2CCCN(Cc3ccc(C(F)(F)F)cc3)CC2)c2ccccc2c1=O was read as KDM5B inh inactive.
For Cc1ccc([S+](=O)([O-])c2nnn3c2nc(NC2CC2)c2ccccc23)cc1 the results were KDM5B inh inactive.
COC[C@@H]1CN(c2cnccn2)C[C@H]1C(=O)NCc1c(C)n[nH]c1C was read as KDM5B inh 20µM*.
For CC(C)NC(=O)c1nc(-c2cccc(F)c2)c2cnccn12 the results were KDM5B inh 32µM*.
`O=C(Nc1ccc(Cl)c(C(F)(F)F)c1)c1ccccc1` gave KDM5B inh inactive.
For CC(C)(C)c1ccc(/C=C2/C(=O)c3ccccc3OC2c2ccccc2)cc1 (stereo not given) the results were KDM5B inh inactive.
CCn1cnnc1CCNC(=O)c1cc(-c2ccc(C)cc2)nc2ccccc12 was read as KDM5B inh 28µM*.
CCOC(=O)c1c(C)[nH]c(C(=O)C(C)OC(=O)c2cccc(O)c2)c1C (stereo not given) was read as KDM5B inh inactive.
Screening CCCCNC(=O)c1cc2c(=O)n3cccc(C)c3nc2s1 returned KDM5B inh inactive.
`O=C(C1CCCCC1)N1CC[C@H](c2nnc(-c3cccnc3)o2)C1` gave KDM5B inh inactive.
CN(C)Cc1cccc(-c2cc3c(ccn3Cc3cccnc3)c(C3=CCOCC3)n2)c1 was read as KDM5B inh 40µM*.
For CCC(CC)NC(=O)Cc1nn(C)c(=O)c2ccccc12 the results were KDM5B inh inactive.
COc1ccc(S(=O)(=O)NC[C@@H]2C=C(C)[C@H](CC(=O)N3CCN(c4ccccn4)CC3)C[C@H]2C(C)C)cc1 was read as KDM5B inh 28µM*.
